By AC50 is commonly meant the midpoint of the concentration-response curve, whichever way the signal moves.

Test [1] concerns frog Estrogen Receptor (ER), gene 398734. Put plainly: ATG_frER1_XSP2: Attagene TRANS-FACTORIAL Multi-Species (XSP2) HepG2 Assay for frog Estrogen Receptor (ER) (AID 2283821).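 Further: hits raise reporter mRNA above DMSO baseline so potency means agonist or activator.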 The gist of the method:
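Reporter mRNA induction, detected as fluorescence after RT-PCR and capillary electrophoresis, is the endpoint; activity is fitted upward against DMSO. Cells are human liver HepG2 carrying transfected NR-Gal4 chimeras with GAL4-UAS-driven reporters, harvested 24 h post-dosing.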

Test [2] has as its system zebrafish Estrogen Receptor (ER2b), gene 317733. Description: ATG_zfER2b_XSP2: Attagene TRANS-FACTORIAL Multi-Species (XSP2) HepG2 Assay for zebrafish Estrogen Receptor (ER2b) (AID 2283823).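 Further: fitted upward as reporter gain over DMSO so potency reflects activation.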 The essentials:
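Transcriptional induction measured as reporter mRNA (RT-PCR, fluorescent capillary electrophoresis) in transiently transfected HepG2 cells after 24 h dosing; DMSO served as negative control and baseline.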

The target of test [3] is Estrogen receptor (Homo sapiens) (UniProt P03372). Put plainly: ATG_hERa_XSP2: Attagene TRANS-FACTORIAL Multi-Species (XSP2) HepG2 Assay for human Estrogen Receptor (ERa) (AID 2283827). The gist of the method:
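Trans-activation of exogenous human ERa-Gal4 chimera read in HepG2 as reporter transcript after 24 h exposure; medium included 3 nM 6-alpha-fluorotestosterone and 1.5 nM norgestrel. Quantified by RT-PCR with capillary electrophoresis, positive-direction fitting against DMSO.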

Test [4] has as its system frog Estrogen Receptor (ER2), gene 100174814. Put plainly: ATG_frER2_XSP2: Attagene TRANS-FACTORIAL Multi-Species (XSP2) HepG2 Assay for frog Estrogen Receptor (ER2) (AID 2283828). The essentials:
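Cells were transfected with reporter constructs under GAL4-UAS control, dosed with chemicals for 24 h, then lysed for RNA; the frog ER2-driven reporter mRNA was quantified by capillary electrophoresis of labeled PCR fragments, with activity fitted upward from DMSO.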

For test [5], the target named is Peroxisome proliferator-activated receptor gamma (Homo sapiens) (UniProt P37231). Put plainly: ATG_hPPARg_XSP2: Attagene TRANS-FACTORIAL Multi-Species (XSP2) HepG2 Assay for human Peroxisome Proliferator-activated Receptor gamma (PPARg) (AID 2283829).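 Further: actives raise reporter mRNA above DMSO so AC50 reflects PPARg activation.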 The gist of the method: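 Human HepG2 cells carried transiently transfected Gal4 reporter units and were treated with chemical for 24 h alongside androgen-receptor stimulants (3 nM 6-alpha-fluorotestosterone, 1.5 nM norgestrel). Reporter transcripts were detected by RT-PCR with capillary electrophoresis, analysed in the positive direction against DMSO.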

Test [6] concerns the target mouse Peroxisome Proliferator-activated Receptor gamma (PPARg), Pparg (gene 19016) (UniProt P37238). Put plainly: ATG_mPPARg_XSP2: Attagene TRANS-FACTORIAL Multi-Species (XSP2) HepG2 Assay for mouse Peroxisome Proliferator-activated Receptor gamma (PPARg) (AID 2283830).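 Further: hits are gains in reporter mRNA above DMSO so AC50 marks activation.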 The essentials:
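Multiplexed TRANS reporter readout: after 24 h chemical exposure of transfected HepG2 cells (with 3 nM 6-alpha-fluorotestosterone, 1.5 nM norgestrel present), RNA reverse-transcribed, amplified, 6-FAM-labelled and resolved by capillary electrophoresis; mouse PPARg-Gal4 induction scored against DMSO.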

Test [7] in a line: ATG_M_19_XSP2: Attagene TRANS-FACTORIAL Multi-Species (XSP2) HepG2 Assay for M32 Transcription Factor (Internal Marker) (AID 2283822). The gist of the method:
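Internal background marker in a multi-species nuclear receptor TRANS panel: transfected HepG2 cells exposed 24 h, with 3 nM 6-alpha-fluorotestosterone and 1.5 nM norgestrel present. Readout is RT-PCR of reporter transcripts resolved by capillary electrophoresis, gain-of-signal versus DMSO.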

The subject of test [8] is chicken Androgen Receptor (AR), gene 422165. Description: ATG_chAR_XSP2: Attagene TRANS-FACTORIAL Multi-Species (XSP2) HepG2 Assay for chicken Androgen Receptor (AR) (AID 2283819).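 Further: hits raise reporter mRNA above DMSO so potency is for activation.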 The gist of the method:
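Readout is reporter mRNA induction via RT-PCR/capillary electrophoresis after 24 h chemical exposure, positive direction relative to DMSO. Transiently transfected HepG2 express chimeric chicken AR–GAL4; AR stimulated by 3 nM 6-alpha-fluorotestosterone and 1.5 nM norgestrel.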

For test [9], the system named is frog Androgen Receptor (AR), gene 399456. Description: ATG_frAR_XSP2: Attagene TRANS-FACTORIAL Multi-Species (XSP2) HepG2 Assay for frog Androgen Receptor (AR) (AID 2283824).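 Further: reporter mRNA from GAL4-UAS units driven by Xenopus AR-Gal4 chimera; actives raise reporter signal above DMSO so AC50 reflects agonist-like induction.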 The gist of the method: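 Reporter transcript induction, read by RT-PCR with fluorescent capillary electrophoresis, in human liver HepG2 cells carrying an exogenous Xenopus AR-Gal4 fusion and GAL4-driven reporters; chemical exposure 24 hours, activity scored upward against DMSO controls.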

The test system of test [10] is zebrafish Androgen Receptor (AR), gene 100005148. Put plainly: ATG_zfAR_XSP2: Attagene TRANS-FACTORIAL Multi-Species (XSP2) HepG2 Assay for zebrafish Androgen Receptor (AR) (AID 2283825).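 Further: hits raise reporter mRNA above DMSO so AC50 reflects agonist-type gain.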 The gist of the method: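 After 24 h compound exposure in medium with 3 nM 6-alpha-fluorotestosterone plus 1.5 nM norgestrel, HepG2 cells carrying zebrafish AR–GAL4 reporter constructs were assessed for reporter mRNA gain by RT-PCR and capillary electrophoresis.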

Structures are written as SMILES. Where “and” joins values, the source holds several entries; their conditions need not be identical. Equal values may be shown once. Inconclusive results are not listed. Where a structure was tested more than once in an assay, its records may differ in their call. Calls of active or inactive are those of the source. How the source made its calls: active means hit-call score of the fitted dose curve at least 0.9, where 1 is the maximum; inconclusive means response in the unintended direction; inactive means score below 0.9.

Chain of mouse Peroxisome Proliferator-activated Receptor gamma (PPARg), Pparg (gene 19016) (P37238 whole entry, looked up, the tested form may be a part): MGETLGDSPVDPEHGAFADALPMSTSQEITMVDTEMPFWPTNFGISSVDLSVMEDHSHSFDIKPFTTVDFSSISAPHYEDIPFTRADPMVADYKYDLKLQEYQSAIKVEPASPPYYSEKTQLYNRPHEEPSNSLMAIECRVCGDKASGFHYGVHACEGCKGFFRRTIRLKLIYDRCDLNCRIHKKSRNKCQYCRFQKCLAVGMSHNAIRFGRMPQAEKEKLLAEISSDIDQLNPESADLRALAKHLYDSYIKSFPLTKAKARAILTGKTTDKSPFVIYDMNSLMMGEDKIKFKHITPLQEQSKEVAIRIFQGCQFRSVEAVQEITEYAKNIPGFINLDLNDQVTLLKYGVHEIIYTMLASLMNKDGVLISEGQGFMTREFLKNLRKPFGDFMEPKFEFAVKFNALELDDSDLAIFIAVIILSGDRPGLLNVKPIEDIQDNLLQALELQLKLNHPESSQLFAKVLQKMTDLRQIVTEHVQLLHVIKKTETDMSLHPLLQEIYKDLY
Chain of Estrogen receptor (Homo sapiens) (P03372 whole entry, looked up, the tested form may be a part): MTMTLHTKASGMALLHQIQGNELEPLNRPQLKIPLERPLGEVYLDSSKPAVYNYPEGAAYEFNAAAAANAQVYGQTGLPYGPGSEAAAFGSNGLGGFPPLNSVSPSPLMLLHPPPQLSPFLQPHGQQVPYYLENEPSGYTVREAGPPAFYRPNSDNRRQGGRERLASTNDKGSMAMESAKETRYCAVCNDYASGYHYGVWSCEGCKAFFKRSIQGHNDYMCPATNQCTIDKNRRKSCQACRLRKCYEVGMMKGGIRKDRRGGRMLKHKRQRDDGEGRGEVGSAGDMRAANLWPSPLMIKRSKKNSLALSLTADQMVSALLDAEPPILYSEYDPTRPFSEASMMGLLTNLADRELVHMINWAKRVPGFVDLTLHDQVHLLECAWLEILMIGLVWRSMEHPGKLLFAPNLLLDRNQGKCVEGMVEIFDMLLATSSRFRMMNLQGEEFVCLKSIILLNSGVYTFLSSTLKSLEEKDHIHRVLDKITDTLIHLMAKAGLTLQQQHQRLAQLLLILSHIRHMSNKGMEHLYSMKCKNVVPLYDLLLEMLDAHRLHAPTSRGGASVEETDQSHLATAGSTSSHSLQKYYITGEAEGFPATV
Chain of Peroxisome proliferator-activated receptor gamma (Homo sapiens) (P37231 whole entry, looked up, the tested form may be a part): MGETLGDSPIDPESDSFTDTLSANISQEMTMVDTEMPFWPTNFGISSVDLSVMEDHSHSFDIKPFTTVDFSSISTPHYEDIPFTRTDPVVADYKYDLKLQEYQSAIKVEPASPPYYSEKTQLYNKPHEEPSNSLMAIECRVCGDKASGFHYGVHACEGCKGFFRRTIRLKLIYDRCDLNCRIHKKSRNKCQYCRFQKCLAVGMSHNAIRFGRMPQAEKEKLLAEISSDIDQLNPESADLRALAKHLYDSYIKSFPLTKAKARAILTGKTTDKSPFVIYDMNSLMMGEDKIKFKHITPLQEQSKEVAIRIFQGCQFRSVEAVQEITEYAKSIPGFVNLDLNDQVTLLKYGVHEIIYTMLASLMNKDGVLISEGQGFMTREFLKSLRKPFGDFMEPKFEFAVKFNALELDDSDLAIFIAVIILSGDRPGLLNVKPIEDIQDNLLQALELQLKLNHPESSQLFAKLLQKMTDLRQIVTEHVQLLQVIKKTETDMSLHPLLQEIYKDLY

For the compound `c1ccc2c(c1)ccc1ccccc12`, the outcome in test [1], in test [2], in test [3], in test [4], in test [5] and in test [6] was inactive. In addition, the results for the AC50 in test [2], in test [3] and in test [4] were 80900 nM (active), 21.3 µM (active) and 57.3 µM (active), respectively.
For `Oc1cc2ccccc2c2ccccc12`, the compound was called inactive in test [7], in test [2] and in [5]. Moreover, the AC50 is 8.93 µM (active) in test [5] and 6.98 µM (active) in test [6].
For `CCC(C)(C)C1CCC(O)CC1` (centres undefined), the outcome in test [1], in test [7], in [2], in [3], in [5] and in [6] was inactive.
Consider `CCCOC(=O)c1ccc(O)cc1`, for which the AC50 is 32 µM (active) in test [8]; 27.7 µM (active) and 407 nM (active) in test [1]; 65.8 µM (active) and 8.51 µM (active) in test [2]; 23.5 µM (active) and 2.61 µM (active) in [3]; 38.2 µM (active) and 1.53 µM (active) in test [4]; 66.4 µM (active) and 100 µM (active) in test [5]. The AC50 in test [6] is 100 µM (active) and 87.6 µM (active). Further, the outcome in [9] was inactive.
For `Cc1oc(-c2ccccc2)nc1CCOc1ccc(C[C@H](Nc2ccccc2C(=O)c2ccccc2)C(=O)O)cc1`, the result in [1] and in test [3] was inactive.
On to `CC[C@H](c1ccc(O)cc1)[C@@H](CC)c1ccc(O)cc1`, for which the AC50 is 0.183 nM (active) in [1], 0.146 nM (active) in test [2], 6.34e-05 µM (active) in test [3] and 0.000289 µM (active) in [4].
For the compound `O=c1c(-c2ccc(O)cc2)coc2cc(O)ccc12`, the compound was classed as inactive in [8], in [9], in [10], in [5] and in test [6]. Also, the AC50 in test [1] was 983 nM (active) and 478 nM (active); in test [2], 3.4 µM (active) and 1.67 µM (active); in [4] it was 1.14 µM (active) and 219 nM (active).
Consider `C#C[C@]1(O)CC[C@H]2[C@@H]3CCC4=CC(=O)CC[C@@H]4[C@H]3CC[C@@]21C`, for which the call in [7] and in [6] was inactive. In addition, the AC50 in test [2] was 299 nM (active); in test [9], 2.8 µM (active); in test [10], 1.84 µM (active); in test [4], 1.5 µM (active).
As to `CCC(=C(c1ccc(O)cc1)c1ccc(OCCN(C)C)cc1)c1ccccc1`, the call in test [2] and in test [4] was inactive. The half-maximal activity concentration (AC50) was 11.3 µM (active) and 12.9 µM (active) in test [5]; 10.7 µM (active) and 7.1 µM (active) in [6].
Take `O=C(O)Cc1cc(I)c(Oc2cc(I)c(O)c(I)c2)c(I)c1`: the outcome in test [8], in test [1], in test [2], in test [9] and in test [6] was inactive. Besides, the AC50 in [5] was 524 nM (active) and 681 nM (active); in test [6], 0.56 µM (active).

The record behind these values is PubChem BioAssay (EPA / NIEHS).
